# From PubChem BioAssay (NCI)
# Several values for one entry are separate records, joined by “and”; a condition that tells them apart may be missing. Equal values may be shown once. About 83,000 compounds went through this panel and 20% of them were active in at least one assay; those are over-represented in the sample as a whole.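 Plates (96-well) were seeded with cells, treated with compound at one concentration, and incubated for 48 hours before percent growth was determined.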 Activity calls are given as the source filed them. How the source made its calls: active means growth percent below 10; inactive means the rest.
# How the values were obtained:
# Assay in all cases: NCI-60 one-dose screen, 48 h (100 = growth as untreated, 0 = no growth, -100 = all killed)
# Details in all cases: 10 µM unless noted
# DU-145 prostate = tested on: DU-145 prostate
# K-562 leukemia = tested on: K-562 leukemia
# MALME-3M melanoma = tested on: MALME-3M melanoma
# MDA-MB-231 breast = tested on: MDA-MB-231 breast
# RXF 393 renal = tested on: RXF 393 renal
# SF-268 CNS = tested on: SF-268 CNS
# SF-295 CNS = tested on: SF-295 CNS
# SF-539 CNS = tested on: SF-539 CNS
# UACC-257 melanoma = tested on: UACC-257 melanoma
# M14 melanoma = tested on: M14 melanoma
SMILES,growth (DU-145 prostate),growth (K-562 leukemia),growth (MALME-3M melanoma),growth (MDA-MB-231 breast),growth (RXF 393 renal),growth (SF-268 CNS),growth (SF-295 CNS),growth (SF-539 CNS),growth (UACC-257 melanoma),growth (M14 melanoma)
COCCNC(C)=O,112% (inactive),105% (inactive),114% (inactive),99.2% (inactive),104% (inactive),101% (inactive),96.3% (inactive),99.5% (inactive),112% (inactive),109% (inactive)
COc1ccc(CCn2cnn3c(=O)c4ccccc4nc3c2=O)cc1OC,98.2% (inactive) and 117% (inactive),99.9% (inactive) and 102% (inactive),114% (inactive),110% (inactive) and 101% (inactive),103% (inactive) and 115% (inactive),93.8% (inactive) and 108% (inactive),111% (inactive),101% (inactive) and 97.4% (inactive),101% (inactive) and 112% (inactive),94% (inactive) and 106% (inactive)
Nc1[nH][nH]c(=O)c1N=Nc1ccccc1,109% (inactive) and 111% (inactive),137% (inactive) and 92.5% (inactive),128% (inactive) and 115% (inactive),93.8% (inactive) and 119% (inactive),123% (inactive) and 107% (inactive),103% (inactive) and 114% (inactive),111% (inactive) and 114% (inactive),102% (inactive) and 106% (inactive),109% (inactive),102% (inactive) and 112% (inactive)
O=C1C=CC(=O)N1Cc1ccco1,4.25% (active),94.1% (inactive),94.5% (inactive),84% (inactive),68.6% (inactive),89.7% (inactive),72.2% (inactive),108% (inactive),104% (inactive),85.3% (inactive)
Cc1ccc(C(=O)c2ccc(C)cc2)cc1,102% (inactive) and 103% (inactive),103% (inactive) and 110% (inactive),108% (inactive) and 93.2% (inactive),103% (inactive) and 106% (inactive),88% (inactive) and 95.8% (inactive),94.8% (inactive) and 98% (inactive),94.4% (inactive) and 103% (inactive),85.3% (inactive) and 97.6% (inactive),92.6% (inactive) and 114% (inactive),101% (inactive)
CC(CN(C)C)CN1c2ccccc2Sc2ccccc21 (stereo not given),97.3% (inactive) and 111% (inactive) and 90% (inactive),67.2% (inactive) and 72.1% (inactive) and 49.8% (inactive),81.7% (inactive) and 101% (inactive) and 95.8% (inactive),62% (inactive) and 90% (inactive),53.3% (inactive) and 86.1% (inactive) and 70.7% (inactive),90.8% (inactive) and 91.7% (inactive) and 78.1% (inactive),88% (inactive) and 35.8% (inactive) and 92% (inactive),91.7% (inactive) and 81.9% (inactive),65.1% (inactive) and 110% (inactive) and 92.1% (inactive),47.9% (inactive) and 81.3% (inactive) and 75.8% (inactive)
CCCCNC(=O)c1ccccc1C,104% (inactive),103% (inactive),87.4% (inactive),103% (inactive),94.8% (inactive),101% (inactive),94.6% (inactive),107% (inactive),100% (inactive),90.4% (inactive)
Nc1ccc(Cl)c(S(=O)(=O)O)c1,105% (inactive),104% (inactive),112% (inactive),111% (inactive),95.1% (inactive),102% (inactive),112% (inactive),94.3% (inactive),98.8% (inactive),98.9% (inactive)
OC1CCCN(Cc2ccccc2)C1 (stereo not given),121% (inactive),111% (inactive),104% (inactive),103% (inactive),107% (inactive),102% (inactive),114% (inactive),109% (inactive),93.9% (inactive),98.7% (inactive)
CCCC(=O)OCC(COC(=O)CCC)OC(=O)CCC,111% (inactive),97.7% (inactive),107% (inactive),109% (inactive),110% (inactive),104% (inactive),99.9% (inactive),103% (inactive),95.5% (inactive),102% (inactive)
COc1ccc(/C=C/C(=O)O)cc1OC,108% (inactive) and 111% (inactive),96.7% (inactive) and 105% (inactive),103% (inactive) and 122% (inactive),100% (inactive) and 108% (inactive),107% (inactive) and 111% (inactive),108% (inactive) and 99.3% (inactive),107% (inactive) and 105% (inactive),102% (inactive) and 105% (inactive),104% (inactive) and 102% (inactive),101% (inactive) and 106% (inactive)
CN(C)C(=S)N(C)C,110% (inactive),106% (inactive),165% (inactive),111% (inactive),114% (inactive),103% (inactive),112% (inactive),99.2% (inactive),107% (inactive),101% (inactive)
CCCCC/C(C)=N\NC(N)=S,85.2% (inactive),58.7% (inactive),83.7% (inactive),85.9% (inactive),85.7% (inactive),88.2% (inactive),83.4% (inactive),103% (inactive),60% (inactive),74.5% (inactive)
CN(C)c1ccc(C(=N)c2ccc(N(C)C)cc2)cc1,42.3% (inactive) and 56.5% (inactive),12.8% (inactive) and 7.8% (active),61.6% (inactive),53.9% (inactive) and 35.9% (inactive),49.6% (inactive) and 39.6% (inactive),44.5% (inactive) and 53.6% (inactive),26.7% (inactive) and 12.1% (inactive),41.1% (inactive) and 34.6% (inactive),38.2% (inactive) and 51.7% (inactive),2.95% (active)
O=C1c2ccccc2CN1c1ccccc1,115% (inactive),94.2% (inactive),118% (inactive),95.4% (inactive),105% (inactive),107% (inactive),104% (inactive),102% (inactive),103% (inactive),100% (inactive)
CN(C=O)c1ccccc1,103% (inactive),97.7% (inactive),87.3% (inactive),84.6% (inactive),105% (inactive),103% (inactive),92.8% (inactive),92.9% (inactive),103% (inactive),95.8% (inactive)
O=C(c1ccncc1)c1c(Cc2ccccc2)ccc2ccccc12,99.2% (inactive),101% (inactive),32.3% (inactive),70.2% (inactive),84% (inactive),117% (inactive),83.6% (inactive),95.3% (inactive),-14.4% (active),108% (inactive)
Cc1ccc2cccc([N+](=O)[O-])c2n1,116% (inactive) and 109% (inactive),91% (inactive) and 88.7% (inactive),99.1% (inactive) and 108% (inactive),107% (inactive) and 104% (inactive),119% (inactive) and 110% (inactive),103% (inactive),108% (inactive) and 110% (inactive),105% (inactive) and 103% (inactive),102% (inactive) and 107% (inactive),121% (inactive) and 97.9% (inactive)
CCC(C)(O)CCC(C)(O)CC (stereo not given),105% (inactive),99.3% (inactive),93.6% (inactive),109% (inactive),130% (inactive),99.2% (inactive),102% (inactive),103% (inactive),106% (inactive),103% (inactive)
C/C(=C\c1ccccc1)C(O)C(=O)c1nc2ccc([N+](=O)[O-])cc2[nH]c1=O (stereo not given),105% (inactive),85.8% (inactive),109% (inactive),90.8% (inactive),109% (inactive),98.1% (inactive),93.3% (inactive),102% (inactive),81.2% (inactive),92.3% (inactive)
CC1CC(O)CC(C)(C)C1.CC1CC(O)CC(C)(C)C1.CC1CC(O)CC(C)(C)C1.CC1CC(O)CC(C)(C)C1.[Ti] (stereo not given),121% (inactive),98.2% (inactive),103% (inactive),96.2% (inactive),112% (inactive),115% (inactive),102% (inactive),107% (inactive),113% (inactive),96% (inactive)
N#Cc1c(N)nc2c(c(-c3ccc(Cl)cc3)nn2-c2ccccc2)c1C#N,101% [100 µM] (inactive),97.6% [100 µM] (inactive),105% [100 µM] (inactive),98% [100 µM] (inactive),97.1% [100 µM] (inactive),93.7% [100 µM] (inactive),97.9% [100 µM] (inactive),74.1% [100 µM] (inactive),91.8% [100 µM] (inactive),106% [100 µM] (inactive)
CC(C)(C(=O)c1cccnc1)c1cccnc1,112% (inactive) and 114% (inactive),104% (inactive) and 115% (inactive),96.3% (inactive) and 125% (inactive),96.4% (inactive) and 119% (inactive),105% (inactive) and 119% (inactive),107% (inactive) and 106% (inactive),95.7% (inactive) and 124% (inactive),99.5% (inactive) and 95.9% (inactive),97.3% (inactive) and 115% (inactive),101% (inactive) and 92.2% (inactive)
